These results are taken from ChEMBL document CHEMBL1961873, “Compounds: GSK PKIS; Assays: Nanosyn kinase panel” (2012).

Assay [1] addresses RAC-alpha serine/threonine-protein kinase (Homo sapiens) (UniProt P31749). The settings on record: at 0.1 µM.
The target is the same in assay [2]. The settings on record: at 1 µM.
The target in assay [3] is RAC-beta serine/threonine-protein kinase (Homo sapiens) (UniProt P31751). The note with it: at 0.1 µM.
The target is the same in assay [4]. The settings on record: at 1 µM.
The target in assay [5] is RAC-gamma serine/threonine-protein kinase (Homo sapiens) (UniProt Q9Y243). The note with it: at 0.1 µM.
Assay [6] has the same target. The note with it: at 1 µM.
Assay [7] addresses G protein-coupled receptor kinase 6 (Homo sapiens) (UniProt P43250). The note with it: at 0.1 µM.
Assay [8] has the same target. The settings on record: at 1 µM.
Assay [9] has as its target T1, Rhodopsin kinase GRK7 (Homo sapiens) (UniProt Q8WTQ7).
T1 sequence (whole entry): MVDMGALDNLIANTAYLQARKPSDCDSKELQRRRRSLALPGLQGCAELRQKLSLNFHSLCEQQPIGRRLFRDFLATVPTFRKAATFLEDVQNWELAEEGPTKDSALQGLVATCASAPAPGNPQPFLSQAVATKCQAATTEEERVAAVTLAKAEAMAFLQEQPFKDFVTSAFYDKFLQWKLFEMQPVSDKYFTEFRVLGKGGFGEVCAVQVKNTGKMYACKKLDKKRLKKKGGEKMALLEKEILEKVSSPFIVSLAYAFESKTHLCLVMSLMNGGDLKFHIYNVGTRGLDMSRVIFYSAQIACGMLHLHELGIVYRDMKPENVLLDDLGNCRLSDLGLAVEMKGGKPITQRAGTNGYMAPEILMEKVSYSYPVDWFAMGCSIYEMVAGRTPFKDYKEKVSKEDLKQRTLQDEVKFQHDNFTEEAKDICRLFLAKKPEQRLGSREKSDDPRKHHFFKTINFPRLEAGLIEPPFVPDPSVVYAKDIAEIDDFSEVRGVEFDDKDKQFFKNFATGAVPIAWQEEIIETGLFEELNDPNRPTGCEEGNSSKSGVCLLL
The note with it: at 0.1 µM.

The target of assay [10] is T1, Rhodopsin kinase GRK7 (Homo sapiens). The settings on record: at 1 µM.
Assay [11] concerns the target Serine/threonine-protein kinase MRCK alpha (Homo sapiens) (UniProt Q5VT25). The note with it: at 0.1 µM.
Assay [12] has the same target. The note with it: at 1 µM.
Assay [13] addresses Serine/threonine-protein kinase MRCK beta (Homo sapiens) (UniProt Q9Y5S2). The note with it: at 0.1 µM.
The target is the same in assay [14]. The note with it: at 1 µM.
Assay [15] has as its target Ribosomal protein S6 kinase alpha-5 (Homo sapiens) (UniProt O75582). The note with it: at 0.1 µM.
For assay [16] the target is unchanged. The settings on record: at 1 µM.
Assay [17] concerns the target Ribosomal protein S6 kinase alpha-4 (Homo sapiens) (UniProt O75676). The note with it: at 0.1 µM.
Assay [18] has the same target. The settings on record: at 1 µM.
Assay [19] addresses Ribosomal protein S6 kinase beta-1 (Homo sapiens) (UniProt P23443). The note with it: at 0.1 µM.
The target is the same in assay [20]. The note with it: at 1 µM.

Several values for one entry are separate records, joined by “and”; a condition that tells them apart may be missing. Identical values can stand only once.

Sequence of Ribosomal protein S6 kinase beta-1 (Homo sapiens) (P23443 whole entry, looked up): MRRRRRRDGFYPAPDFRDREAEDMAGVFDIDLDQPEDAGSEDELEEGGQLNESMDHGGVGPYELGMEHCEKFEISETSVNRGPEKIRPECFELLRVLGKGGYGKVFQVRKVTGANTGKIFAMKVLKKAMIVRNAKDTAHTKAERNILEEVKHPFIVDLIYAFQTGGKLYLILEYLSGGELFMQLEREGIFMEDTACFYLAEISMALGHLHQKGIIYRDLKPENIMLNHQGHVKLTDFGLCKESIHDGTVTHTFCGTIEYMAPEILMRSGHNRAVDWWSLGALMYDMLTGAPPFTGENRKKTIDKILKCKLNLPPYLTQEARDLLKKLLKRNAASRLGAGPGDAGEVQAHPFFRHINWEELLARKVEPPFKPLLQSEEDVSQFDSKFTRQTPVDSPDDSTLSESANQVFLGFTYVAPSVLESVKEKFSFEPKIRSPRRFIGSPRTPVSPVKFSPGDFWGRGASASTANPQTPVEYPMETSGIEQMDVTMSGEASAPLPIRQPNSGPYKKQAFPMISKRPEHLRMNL
Sequence of Serine/threonine-protein kinase MRCK beta (Homo sapiens) (Q9Y5S2 whole entry): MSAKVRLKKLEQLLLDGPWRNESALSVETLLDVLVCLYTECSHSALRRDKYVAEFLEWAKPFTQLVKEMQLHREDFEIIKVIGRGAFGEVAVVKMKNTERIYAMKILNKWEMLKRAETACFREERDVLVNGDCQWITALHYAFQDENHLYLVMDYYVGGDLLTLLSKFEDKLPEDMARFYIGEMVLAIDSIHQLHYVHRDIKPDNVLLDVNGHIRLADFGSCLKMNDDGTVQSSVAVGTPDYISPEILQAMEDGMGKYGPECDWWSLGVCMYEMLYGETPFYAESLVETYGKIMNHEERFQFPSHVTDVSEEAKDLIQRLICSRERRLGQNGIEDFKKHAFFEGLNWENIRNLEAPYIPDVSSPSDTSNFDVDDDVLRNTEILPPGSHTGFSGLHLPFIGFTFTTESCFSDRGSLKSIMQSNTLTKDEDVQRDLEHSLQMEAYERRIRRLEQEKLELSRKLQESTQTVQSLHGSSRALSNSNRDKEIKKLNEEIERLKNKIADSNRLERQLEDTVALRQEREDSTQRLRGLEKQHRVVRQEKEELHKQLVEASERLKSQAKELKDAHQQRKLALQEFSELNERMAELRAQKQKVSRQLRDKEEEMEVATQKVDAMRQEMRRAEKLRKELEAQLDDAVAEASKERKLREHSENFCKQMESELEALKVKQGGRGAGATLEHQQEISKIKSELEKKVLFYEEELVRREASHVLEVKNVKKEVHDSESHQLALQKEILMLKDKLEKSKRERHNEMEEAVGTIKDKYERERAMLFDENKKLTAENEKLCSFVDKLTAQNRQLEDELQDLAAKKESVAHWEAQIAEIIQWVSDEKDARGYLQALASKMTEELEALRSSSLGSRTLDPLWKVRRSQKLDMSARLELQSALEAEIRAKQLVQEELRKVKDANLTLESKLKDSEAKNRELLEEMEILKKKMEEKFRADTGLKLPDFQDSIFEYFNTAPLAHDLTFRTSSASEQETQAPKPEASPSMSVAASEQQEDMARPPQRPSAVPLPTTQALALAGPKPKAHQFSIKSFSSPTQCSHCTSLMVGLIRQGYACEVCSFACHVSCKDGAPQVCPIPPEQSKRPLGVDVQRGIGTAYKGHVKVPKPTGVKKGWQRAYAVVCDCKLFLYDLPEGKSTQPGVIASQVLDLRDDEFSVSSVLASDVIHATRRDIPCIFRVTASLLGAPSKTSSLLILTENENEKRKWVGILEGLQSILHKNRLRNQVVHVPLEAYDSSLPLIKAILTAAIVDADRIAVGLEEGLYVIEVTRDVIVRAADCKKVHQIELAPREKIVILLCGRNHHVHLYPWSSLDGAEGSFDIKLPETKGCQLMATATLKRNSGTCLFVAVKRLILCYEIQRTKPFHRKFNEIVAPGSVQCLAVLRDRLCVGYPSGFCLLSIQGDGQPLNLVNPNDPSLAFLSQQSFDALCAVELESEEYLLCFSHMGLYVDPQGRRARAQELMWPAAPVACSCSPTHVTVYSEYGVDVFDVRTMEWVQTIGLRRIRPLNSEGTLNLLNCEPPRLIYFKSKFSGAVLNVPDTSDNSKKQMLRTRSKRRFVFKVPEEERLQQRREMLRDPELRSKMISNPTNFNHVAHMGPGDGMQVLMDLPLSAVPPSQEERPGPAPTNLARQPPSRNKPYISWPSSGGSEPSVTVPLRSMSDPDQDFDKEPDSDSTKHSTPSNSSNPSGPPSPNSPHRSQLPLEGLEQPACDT
Sequence of Serine/threonine-protein kinase MRCK alpha (Homo sapiens) (Q5VT25 whole entry): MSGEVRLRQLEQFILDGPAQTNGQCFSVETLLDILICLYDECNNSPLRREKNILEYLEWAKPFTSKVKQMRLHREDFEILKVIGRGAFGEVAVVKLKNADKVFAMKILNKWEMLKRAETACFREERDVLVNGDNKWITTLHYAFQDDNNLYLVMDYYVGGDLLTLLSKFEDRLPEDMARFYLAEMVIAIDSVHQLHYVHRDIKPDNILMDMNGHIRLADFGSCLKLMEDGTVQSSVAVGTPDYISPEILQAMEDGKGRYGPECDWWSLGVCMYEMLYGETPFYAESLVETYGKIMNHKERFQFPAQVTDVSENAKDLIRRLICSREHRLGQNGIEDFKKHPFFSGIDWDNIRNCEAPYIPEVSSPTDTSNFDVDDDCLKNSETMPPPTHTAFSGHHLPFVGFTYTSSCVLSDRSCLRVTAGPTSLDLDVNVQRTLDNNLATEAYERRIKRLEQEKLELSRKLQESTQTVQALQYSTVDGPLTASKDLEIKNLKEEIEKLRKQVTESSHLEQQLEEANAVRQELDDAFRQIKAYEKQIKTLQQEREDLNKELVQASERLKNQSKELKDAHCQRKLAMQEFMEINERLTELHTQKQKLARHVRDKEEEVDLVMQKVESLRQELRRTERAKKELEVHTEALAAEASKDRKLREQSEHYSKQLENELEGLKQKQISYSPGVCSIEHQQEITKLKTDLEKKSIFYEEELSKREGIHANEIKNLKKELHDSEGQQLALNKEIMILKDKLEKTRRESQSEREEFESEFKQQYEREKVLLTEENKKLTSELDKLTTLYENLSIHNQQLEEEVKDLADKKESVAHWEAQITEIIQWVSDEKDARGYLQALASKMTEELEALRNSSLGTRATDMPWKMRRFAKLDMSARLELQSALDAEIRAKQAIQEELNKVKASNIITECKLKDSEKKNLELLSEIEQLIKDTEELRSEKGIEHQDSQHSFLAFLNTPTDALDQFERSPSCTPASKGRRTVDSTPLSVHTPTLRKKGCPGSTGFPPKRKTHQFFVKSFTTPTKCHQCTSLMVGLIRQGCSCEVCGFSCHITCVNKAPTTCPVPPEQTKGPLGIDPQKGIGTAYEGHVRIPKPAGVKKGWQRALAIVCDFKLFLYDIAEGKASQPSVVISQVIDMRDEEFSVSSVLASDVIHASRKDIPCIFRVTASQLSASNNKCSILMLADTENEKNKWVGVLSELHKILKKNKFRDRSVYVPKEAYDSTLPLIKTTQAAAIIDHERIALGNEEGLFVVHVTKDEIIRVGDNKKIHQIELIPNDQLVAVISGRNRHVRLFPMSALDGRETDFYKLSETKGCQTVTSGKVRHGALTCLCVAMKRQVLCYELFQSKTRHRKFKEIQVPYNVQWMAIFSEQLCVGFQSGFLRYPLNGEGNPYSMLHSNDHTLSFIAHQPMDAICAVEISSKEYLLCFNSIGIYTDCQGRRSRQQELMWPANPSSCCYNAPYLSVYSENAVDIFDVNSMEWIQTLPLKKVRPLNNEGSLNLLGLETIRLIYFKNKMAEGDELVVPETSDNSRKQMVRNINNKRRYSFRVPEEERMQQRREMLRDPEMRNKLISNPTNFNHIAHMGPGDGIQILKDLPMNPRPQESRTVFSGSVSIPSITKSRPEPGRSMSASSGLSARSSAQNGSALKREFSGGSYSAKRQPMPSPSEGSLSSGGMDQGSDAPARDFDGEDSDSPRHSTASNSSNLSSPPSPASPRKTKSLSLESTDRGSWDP
Sequence of RAC-alpha serine/threonine-protein kinase (Homo sapiens) (P31749 whole entry): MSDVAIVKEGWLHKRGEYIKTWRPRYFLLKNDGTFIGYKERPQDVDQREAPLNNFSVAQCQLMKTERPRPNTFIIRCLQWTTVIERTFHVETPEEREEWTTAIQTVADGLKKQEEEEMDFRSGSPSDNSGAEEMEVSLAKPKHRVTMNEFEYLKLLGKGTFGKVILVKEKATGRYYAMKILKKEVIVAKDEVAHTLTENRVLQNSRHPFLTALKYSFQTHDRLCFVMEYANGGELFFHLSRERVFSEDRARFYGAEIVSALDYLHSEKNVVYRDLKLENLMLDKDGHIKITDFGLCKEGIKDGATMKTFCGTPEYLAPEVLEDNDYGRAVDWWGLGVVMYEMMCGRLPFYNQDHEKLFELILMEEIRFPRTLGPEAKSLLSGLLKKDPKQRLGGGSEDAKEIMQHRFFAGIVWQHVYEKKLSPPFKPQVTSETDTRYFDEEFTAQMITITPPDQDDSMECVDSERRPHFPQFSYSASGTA
Sequence of RAC-beta serine/threonine-protein kinase (Homo sapiens) (P31751 whole entry): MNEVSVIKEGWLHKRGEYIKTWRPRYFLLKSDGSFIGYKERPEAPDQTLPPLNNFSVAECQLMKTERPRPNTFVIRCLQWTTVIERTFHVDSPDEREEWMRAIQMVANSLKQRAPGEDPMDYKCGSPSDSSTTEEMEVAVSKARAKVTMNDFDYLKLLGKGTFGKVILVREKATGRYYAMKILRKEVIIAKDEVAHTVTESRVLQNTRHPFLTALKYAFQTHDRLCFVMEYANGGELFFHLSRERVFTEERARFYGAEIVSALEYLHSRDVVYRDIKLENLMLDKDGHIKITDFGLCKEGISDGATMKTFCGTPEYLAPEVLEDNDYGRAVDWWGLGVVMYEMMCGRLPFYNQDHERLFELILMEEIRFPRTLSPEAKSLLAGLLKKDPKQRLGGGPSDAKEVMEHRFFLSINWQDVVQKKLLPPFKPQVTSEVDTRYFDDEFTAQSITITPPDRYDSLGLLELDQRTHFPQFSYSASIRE

As a reminder, the inhibition is the relative decrease from the control value, in per cent. For `CS(=O)(=O)CCNCc1ccc(-c2ccc3ncnc(Nc4ccc(OCc5cccc(C(F)(F)F)c5)cc4)c3c2)o1`, the inhibition in assay [1] was 0.68%; in assay [2] it was 0.01%; in assay [3], 0.73%; in assay [4], 1.64%; in assay [5] it was 0.95%; in [6], 2.79%. The inhibition in [7] amounted to 6.2%; in [8], 3.84%; in assay [9], 8.32%; in [10], 0.47%; in [11] it was 1.26%; in assay [12], 5.01%. The inhibition was 0.69% in assay [13]; 2% in assay [14]; 4.18% in assay [15]; 3.88% in assay [16]; 1.66% in [17]; 2.03% in assay [18]. The inhibition in [19] came out at 1.39%; in assay [20], 3.25%.
Take `CN1CCC(n2cnc(-c3ccc(F)cc3)c2-c2ccnc(NCCO)n2)CC1`: the inhibition in assay [1] came to 0.7%; in assay [2] it was 1.07%; in assay [3], 1.3%; in [4], 1.3%; in assay [5], 1.33%; in assay [6], 2.14%. In addition, the inhibition in [7] turned out to be 4.71%; in assay [8], 6.12%; in [9], 4.41%; in assay [10], 7.73%; in [11] it was 0.14%; in assay [12] it was 2.92%. In addition, the inhibition is -1.48% in assay [13]; 0.28% in assay [14]; 3.35% in assay [15]; 4.7% in [16]; 1.86% in assay [17]; 4.02% in [18]. Moreover, the results for the inhibition in assay [19] and in assay [20] were 0.69% and 1.98%, respectively.
For the compound `OCCCNc1nccc(-c2c(-c3ccc(F)cc3)nn3cc(C(F)(F)F)ccc23)n1`, the inhibition in [1] was found to be 0.44%; in [2], 0.71%; in [3] it was 1.9%; in [4] it was 0.18%; in [5], 0.6%; in [6], 0%. Also, the inhibition in assay [7] is 1.18%; in [8] it was -2.71%; in assay [9], -0.28%; in [10] it was -8.21%; in [11] it was 0.26%; in [12] it was -1.54%. In addition, the inhibition was 0.31% in assay [13]; 1.86% in assay [14]; 4.64% in [15]; 4.76% in assay [16]; 2.6% in assay [17]; 5.75% in [18]. In addition, the inhibition came to 3.2% in assay [19] and 2.94% in assay [20].
For the compound `Fc1cccc(COc2ccc(Nc3ncncc3C#Cc3ccccc3)cc2Cl)c1`, the inhibition in assay [1] was determined as 0.45%; in [2], 1.07%; in assay [3], 1.28%; in assay [4] it was 1.61%; in [5] it was 0.72%; in assay [6] it was 1.12%. For the same compound, the inhibition in assay [7] is 7.01%; in assay [8] it was 9.97%; in assay [9], 5.2%; in assay [10] it was 9.23%; in assay [11], -0.09%; in assay [12], 2.32%. Further, the inhibition was -0.25% in assay [13]; 0.29% in [14]; 3.88% in assay [15]; 4.33% in assay [16]; 2.46% in [17]; 4.37% in [18]. In addition, the figures for the inhibition in assay [19] and in assay [20] were 1.71% and 2.17%, respectively.
Regarding `CC1(C)CC(n2cnc(-c3ccc(F)cc3)c2-c2ccnc(N)n2)CC(C)(C)N1`, the inhibition in assay [1] is -0.24%; in assay [2] it was 0.14%; in assay [3], -0.58%; in assay [4] it was 0.6%; in [5], 0.06%; in assay [6], -0.35%. Also, the inhibition in assay [7] is 0.95%; in assay [8], 2.33%; in [9], -0.49%; in assay [10], -1.38%; in [11], 0.39%; in [12], -0.52%. Also, the inhibition in assay [13] is 0.89%; in [14] it was 1.72%; in assay [15], -2.87%; in [16], -2.36%; in assay [17], 2.08%; in [18], 3.62%. In addition, the inhibition is 1.01% in [19] and 0.28% in assay [20].
For `COc1c(C(N)=O)cc(-c2ccc(Cl)cc2)cc1-c1ccc(S(N)(=O)=O)cc1`, the inhibition in [1] worked out at 1.15%; in [2], 2.28%; in [3], 2.77%; in assay [4] it was 1.74%; in assay [5], 1.8%; in assay [6], 3.15%. The inhibition in assay [7] is 4.42%; in assay [8] it was 7.23%; in [9], 10.6%; in [10], 2.21%; in [11], 5.11%; in [12], 4.98%. Further, the inhibition in assay [13] was -0.26%; in assay [14], 2.36%; in assay [15], 2.38%; in assay [16], 3.81%; in [17], 3.65%; in assay [18] it was 5.79%. The results for the inhibition in [19] and in assay [20] were 3.07% and 4.29%, respectively.
With `NS(=O)(=O)c1ccc(N/N=C2\C(=O)Nc3ccc(C(=O)NCc4ccncc4)cc32)cc1`, the inhibition in assay [1] was 1.33%; in assay [2], 1.28%; in [3], 2.42%; in [4], 1.92%; in assay [5], 1.54%; in assay [6] it was 1.99%. In addition, the inhibition in [7] was determined as 5.6%; in [8] it was 21.9%; in assay [9], 2.04%; in [10], 6.72%; in assay [11] it was 0.07%; in assay [12], 3.72%. The inhibition in [13] is -0.38%; in assay [14], 2.29%; in assay [15] it was 5.11%; in [16], 9.08%; in assay [17], 3.9%; in assay [18] it was 14.5%. The inhibition in assay [19] was 1.29%; in assay [20] it was 6.6%.
With `CN1CCN(Cc2ccc(-c3cc4ncnc(Nc5ccc(OCc6cccc(F)c6)c(Cl)c5)c4s3)o2)CC1`, the inhibition was 2.3% and 0.84% in assay [1]; 0.33% and 0.82% in [2]; 1.77% and 3.25% in [3]; 4.18% and 1.52% in assay [4]; 0.53% and 1.8% in assay [5]; 4.32% and 3.89% in assay [6]. The inhibition is -0.68% and 8.35% in assay [7]; -0.78% and 9.33% in assay [8]; 9.19% and 5.43% in assay [9]; 0.67% and 9.84% in assay [10]; -1.39% and -0.36% in [11]; -3.23% and 2% in assay [12]. Besides, the inhibition in assay [13] was -0.68% and -0.01%; in assay [14], -1.28% and -0.15%; in assay [15] it was 7.37% and 3.64%; in assay [16], 6.3% and 5.71%; in [17], 1.66% and 2.85%; in assay [18], 1.25% and 4.7%. Also, the inhibition in [19] is 0.39% and 0.55%; in assay [20] it was 1.79% and 5.31%.
